Out of some 360,000 compounds screened, about 8,200 (2.3%) were called active. Cut-off read from the data, not from the text of the source: active = inhibition above about 27%; inactive = the rest. The list comes from a sample in which actives are over-represented; it also holds similar structures and randomly drawn compounds.
Biological target: Fructose-bisphosphate aldolase (Mycobacterium tuberculosis (strain ATCC 25618 / H37Rv)) (UniProt P9WQA3)
Assay: M. tuberculosis aldolase activity blockers – biochemical, fluorescence, strain H37Rv, primary screen (AID 588726);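 note: 0% = vehicle and 100% = reference inhibitor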
Conditions: purified M. tuberculosis FBA, fluorescence read-out, at 1 µM, hits give high values

Chain of Fructose-bisphosphate aldolase (Mycobacterium tuberculosis (strain ATCC 25618 / H37Rv)) (P9WQA3 whole entry, looked up): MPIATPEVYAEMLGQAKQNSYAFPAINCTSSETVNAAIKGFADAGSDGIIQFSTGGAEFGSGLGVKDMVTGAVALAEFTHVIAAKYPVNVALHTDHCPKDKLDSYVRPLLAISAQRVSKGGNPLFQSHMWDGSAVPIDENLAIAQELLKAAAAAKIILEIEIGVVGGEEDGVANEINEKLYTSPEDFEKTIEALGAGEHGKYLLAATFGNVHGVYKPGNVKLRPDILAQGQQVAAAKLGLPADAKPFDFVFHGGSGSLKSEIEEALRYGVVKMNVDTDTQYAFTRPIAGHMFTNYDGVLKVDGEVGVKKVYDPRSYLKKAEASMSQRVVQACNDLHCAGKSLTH

Row | Compound | inhibition
1 | CC(=O)Nc1ccc(-c2nc3ccccc3o2)cc1 | 60.6% (active)
2 | CC(C)=NN1C(=O)c2ccccc2NC1(C)C | 36.7% (active)
3 | CCOC(=O)c1cc(C)nc(S(C)(=O)=O)c1C#N | 3.95% (inactive)
4 | Cc1nnc(NC2=NCCCCC2)o1 | 2.72% (inactive)
5 | O=C(Nc1ccc2nccnc2c1)c1ccco1 | 50.1% (active)
6 | CCOc1ccccc1C1CC(c2ccccc2)Nc2nc(N)nn21 (configuration not stated) | 35.6% (active)
7 | CC(=O)N(C)c1ccc(NC(=O)Nc2cccc3ccccc23)cc1 | 6.26% (inactive)
8 | Cc1nn(Cc2ccccc2)c(C)c1CNC(=O)c1ccc(F)c(S(=O)(=O)N2CCOCC2)c1 | 0.09% (inactive)
9 | Cn1cccc1C(C#N)c1ccccc1C#N (configuration not stated) | -1.4% (inactive)
10 | CC(=O)NN1C(=O)c2ccccc2NC1c1ccccc1 (configuration not stated) | 37.3% (active)
11 | CCCCN=C(N)/C(C(=O)OCC)=C(\O)c1ccc(OC)cc1 | -0.66% (inactive)
12 | CCOc1c2ccc(C(=O)NC3CCCc4ccccc43)cc2nn1CC (configuration not stated) | 42.8% (active)
13 | CCOC(=O)C1CCN(C(=O)C2CCCN(S(=O)(=O)c3ccc(OC)c(Cl)c3)C2)CC1 (configuration not stated) | 13.8% (inactive)
14 | O=C(COc1ccccc1Cl)N1CCCCCCC1 | 3.37% (inactive)
15 | Fc1ccc(/C=N/n2c(COc3ccccc3)n[nH]c2=S)cc1 | 2.47% (inactive)
16 | COCCN(CCOC)c1nc(N)c2c(N)nc3c(c2c1C#N)CC(=O)N3Cc1ccc(Cl)cc1 | 32.8% (active)
17 | COc1ccc(C)cc1S(=O)(=O)NCCc1ccccc1 | -6.6% (inactive)
18 | CSCC[C@H](NC(=O)NC1CCCC1)C(=O)O | -1.95% (inactive)
19 | Cc1cc2oc3ccc(NCCC4CCCN4C)cc3c(=O)c2cc1C (configuration not stated) | -0.55% (inactive)
20 | CC1(C)C(=O)C2(CCCCC2)C(=O)OC1c1cccs1 (configuration not stated) | -0.98% (inactive)
21 | COc1ccc(C2CC(c3cccs3)=Nc3ccccc3S2)cc1OC (configuration not stated) | 6.74% (inactive)

Row | Compound | inhibition
22 | CCCCNc1c(-c2cccc(Sc3ccc(OC)cc3)c2)nc2ccccn12 | 40.1% (active)
23 | CC(=O)N1CC(=O)N(CC(=O)Nc2ccc(Br)cc2)C1=S | -0.11% (inactive)
24 | OCCNc1nc2ccccc2n1-c1ncnc2sc3c(c12)CCC3 | 3.23% (inactive)
25 | COc1ccc(CCNC(=O)CSc2nc(C)nc3c2oc2ccccc23)cc1OC | 0.84% (inactive)
26 | CC(C)n1ncc2c(C(=O)NCc3ccccc3CN(C)C)cc(C3CC3)nc21 | 29.8% (active)
27 | Cc1ccccc1C1CC(c2cccs2)=NN1S(C)(=O)=O (configuration not stated) | -0.14% (inactive)
28 | CCOc1ccc(C(C)=O)cc1COC(=O)CN1C(=O)NC2(CCCC2)C1=O | -0.88% (inactive)
29 | COC(=O)C1=CN(C)C=C(C(=O)OC)C1c1ccc(Cl)cc1Cl | 12.4% (inactive)
30 | CN(C)Cc1c(O)ccc2occ(C(O)c3ccccc3)c12 (configuration not stated) | 6.31% (inactive)
31 | COc1ccc(-c2cc3nc(NCCOc4ccccc4)ccn3n2)cc1 | 9.7% (inactive)
32 | Cc1nc(N2CCOCC2)c2c(C)c(C(=O)Nc3ccc(C(F)(F)F)cc3)sc2n1 | 2.82% (inactive)
33 | CCOC(=O)N1CCN(Cc2nc3cc(NC(=O)CC)ccc3n2CC)CC1 | 0.91% (inactive)
34 | COc1ccc2c(C)cc(SCC(=O)NCC3CCCO3)nc2c1 (configuration not stated) | 4.79% (inactive)
35 | COc1ccc(CCNC(=O)C2CC3Cn4c(nc5cc(C)c(C)cc54)C3N2C)cc1 (configuration not stated) | 1.06% (inactive)
36 | C=Cc1ccc(C(=O)N2CCCC(CCC(=O)N3CCN(c4ccccn4)CC3)C2)cc1 (configuration not stated) | -0.65% (inactive)
37 | COC(=O)c1c(C(=O)OC)c(-c2cccc(C)c2)n2c1CS(=O)C2 (configuration not stated) | -0.62% (inactive)
38 | COc1ccccc1NC(=O)CCC(=O)OC(C)C(=O)c1ccccc1 (configuration not stated) | 2.76% (inactive)
39 | CCc1nc2c(OCC(=O)C(C)(C)C)cccn2c1N(C)C(=O)c1ccccc1F | -0.18% (inactive)
40 | S=c1[nH]nc(Nc2ccccc2)s1 | 3.65% (inactive)
41 | CC[C@@H]1Cc2cc(O)ccc2C2=C1c1ccc(O)cc1C[C@H]2CC | 89.3% (active)
42 | COc1cccc(C(=O)OCc2cc(=O)oc3c(C)c(C)ccc23)c1OC | 2.59% (inactive)

Row | Compound | inhibition
43 | O=C(OCc1cn([C@@H]2C[C@H](c3ccc(Cl)cc3)N(Cc3cccs3)C[C@H]2O)nn1)c1ccccc1 | 0.72% (inactive)
44 | O=c1cc(CN2CCCCCCC2)c2c(ccc3ccccc32)o1 | 17% (inactive)
45 | CNC(=O)c1nnn(-c2ccccc2)c1C(=O)NC | 3.79% (inactive)
46 | CCOC(=O)NN1C(=O)c2ccccc2NC1c1ccccc1O (configuration not stated) | 26.2% (inactive)
47 | Cc1oc2c(C)c3oc(=O)c(CC(=O)N[C@@H](CC(C)C)C(=O)N[C@@H](Cc4ccccc4)C(=O)O)c(C)c3cc2c1C | 14.5% (inactive)
48 | N#CC1(Nc2ccc(-c3ccc(Cl)cc3)cc2)CCCC1 | -1.27% (inactive)
49 | Cc1ccc(-c2cnc(C(O)c3cccc(C)c3C)[nH]2)cc1 (configuration not stated) | -6.24% (inactive)
50 | Cc1ccc(C2CC(c3cccc(Br)c3)n3nc(N)nc3N2)cc1 (configuration not stated) | 5.98% (inactive)
51 | Cc1ccc(Cn2c(=N)c(S(=O)(=O)c3ccc(C)cc3)cc3c(=O)n4ccccc4nc32)cc1 | 3.69% (inactive)
52 | CN1c2ccc(C=O)c3c(C=O)ccc(c23)N(C)C1(C)C | 62.1% (active)
53 | Cc1cc(NC(=O)C(C)SCC(=O)Nc2cccc(S(=O)(=O)N3CCCCCC3)c2)no1 (configuration not stated) | 2.17% (inactive)
54 | N#C/C(=C/c1ccc(N2CCCCC2)o1)C(=O)NCCc1c[nH]c2ccccc12 | -32.6% (inactive)
55 | CC(C)(C)n1nnc(CCc2nnn(C(C)(C)C)n2)n1 | 2.81% (inactive)
56 | COc1ccc2[nH]c3nc(SCC(=O)NC4CC4)nnc3c2c1 | -8.79% (inactive)
57 | Cc1c(C)c2cc3c4c(oc3c(C)c2oc1=O)CCCC4 | 2.57% (inactive)
58 | C[C@@H]1CN([C@@H](C)CO)C(=O)c2cc(Br)cnc2O[C@@H]1CN(C)C(=O)C1CCCCC1 | -2.01% (inactive)
59 | COC(=O)COc1ccc2c(=O)c(Oc3ccccc3Br)coc2c1 | -0.49% (inactive)
60 | Cc1ccc(OCC(=O)Nc2ccccc2Sc2ccc(Cl)cc2)c([N+](=O)[O-])n1 | -0.96% (inactive)
61 | CC(C)C(C(=O)NC1CCCCC1)N(CC1CCCO1)C(=O)CNS(=O)(=O)c1ccc(F)cc1 (configuration not stated) | -0.74% (inactive)
62 | CC(=O)c1nn(-c2cccc(C(F)(F)F)c2)c(=O)[nH]c1=O | 2.77% (inactive)

Reference: PubChem BioAssay AID588726 (The Scripps Research Institute Molecular Screening Center, 2011)
